For six substances, GI50 results are on record in ChEMBL document CHEMBL1201862, “PubChem BioAssay data set” (2004).

Screen size: about 44,000 sequences; about 2,900 (6.6%) were called active. Rule as the data show it: active = GI50 up to about 1.1 µM and inactive = higher. These entries were drawn from the full list. Potency and affinity values are given separately.

The test has as its system NCI/ADR-RES.
The substance CISPLATIN, CHEMBL11359 had a GI50 of 4.93 µM.

Turning to “[Bis(aminomethyl)tetramethylenesilane]dichloropaltinum(II), CHEMBL2146205”, halving of growth (GI50) required 5.22 µM.

The substance “[Bis(aminomethyl)tetramethylenesilane]tetrachloropaltinum(IV), CHEMBL2146189” showed a GI50 of 5.69 µM.

With “[Bis(aminomethyl)pentamethylenesilane]tetrachloropaltinum(IV), CHEMBL2146204”, the GI50 amounted to 1.91 µM.

Substance “[Bis(aminomethyl)pentamethylenesilane]dichloropaltinum(II), CHEMBL2146202” returned a GI50 of 14.3 µM.

For the substance “[Bis(aminomethyl)dimethylsilane]tetrachloroplatinum(IV), CHEMBL2146190”, halving of growth (GI50) required 15 µM.
